{
  "source": "PubChem BioAssay AID504725",
  "about": "(Broad Institute, 2011)",
  "target": "KSHV LANA C-terminal domain (residues 932-1162) binding to LBS DNA (UniProt O40947)",
  "experiment": "KSHV LANA DNA-binding disruption – biochemical, fluorescence polarization, cherry-picked samples, dose response (AID 504725)",
  "details": "MBP-C-LANA / FAM-LBS DNA fluorescence polarization, percent change from plate compound-well median; series mostly up to 35 µM",
  "note": "Potency and affinity values are given separately. The source made the active and inactive calls. A call without a number means that no potency is given here. No rule for the calls is given here.",
  "data": [
    {"smiles": "O=C(O)/C(=C\\c1cccs1)Sc1nnc(-c2ccc(F)cc2)o1", "values": [
      {"measurement": "outcome", "result": "inactive"}
    ]},
    {"smiles": "COc1ccc(Cn2nnc3c(=O)[nH]c(C4CCCN(C(=O)c5ccccc5)C4)nc32)cc1", "note": "(stereo not drawn)", "values": [
      {"measurement": "outcome", "result": "inactive"}
    ]},
    {"smiles": "C/C(=N\\Nc1nc2c(s1)CCCC2)c1ccc(Cl)cc1", "values": [
      {"measurement": "outcome", "result": "inactive"}
    ]},
    {"smiles": "C=CCN1C(=O)/C(=c2\\sc3nc(=O)c(Cc4ccccc4Cl)nn3c2=O)c2ccccc21", "values": [
      {"measurement": "outcome", "result": "inactive"}
    ]},
    {"smiles": "C=CCn1c(C)cc(-c2csc(NC(=O)CCc3nc4ccccc4c(=O)[nH]3)n2)c1C", "values": [
      {"measurement": "outcome", "result": "inactive"}
    ]},
    {"smiles": "Cc1cc(C)n(CCC(=O)N/N=C/c2ccc(O)cc2O)n1", "values": [
      {"measurement": "outcome", "result": "inactive"}
    ]},
    {"smiles": "Cc1c(C)n(CCC(=O)O)c2ccccc12", "values": [
      {"measurement": "outcome", "result": "inactive"}
    ]},
    {"smiles": "CN(C)/C=N/c1nc2nccc(-c3ccc(Cl)cc3)n2n1", "values": [
      {"measurement": "outcome", "result": "inactive"}
    ]},
    {"smiles": "CS(=O)(=O)c1cccc(C(=O)Oc2ccccc2)c1", "values": [
      {"measurement": "outcome", "result": "inactive"}
    ]},
    {"smiles": "Cc1cc(C)n2nc(C(=O)OC(C)C(=O)c3cc(C)c(C)cc3C)nc2n1", "note": "(stereo not drawn)", "values": [
      {"measurement": "outcome", "result": "inactive"}
    ]},
    {"smiles": "Cc1ccc(/C=C/S(=O)(=O)N2CCC(C(=O)O)CC2)cc1", "values": [
      {"measurement": "outcome", "result": "inactive"}
    ]},
    {"smiles": "CC[C@H](C)[C@H](NC(N)=O)C(=O)Nc1ccc(NC(C)=O)cc1", "values": [
      {"measurement": "outcome", "result": "inactive"}
    ]},
    {"smiles": "CCC(=O)Nc1cccc(C(=O)/C=C/c2ccccc2)c1", "values": [
      {"measurement": "outcome", "result": "inactive"}
    ]},
    {"smiles": "Cn1c(N)c(C(=O)COC(=O)c2ccc(Cl)c(S(=O)(=O)N3CCCC3)c2)c(=O)n(C)c1=O", "values": [
      {"measurement": "outcome", "result": "inactive"}
    ]},
    {"smiles": "CNC(=S)Nc1cccc(C(=O)OC)c1", "values": [
      {"measurement": "outcome", "result": "inactive"}
    ]},
    {"smiles": "COc1cc2c(cc1OC)CN(C(=O)c1ccc(S(=O)(=O)N3CCCC3)cc1)CC2", "values": [
      {"measurement": "outcome", "result": "inactive"}
    ]},
    {"smiles": "CC(C)(C)OC(=O)N1CCC[C@H]1c1nnc(SCc2cccc(Cl)c2)o1", "values": [
      {"measurement": "outcome", "result": "inactive"}
    ]},
    {"smiles": "C/C(=N\\NC(=O)CCc1c(C)n[nH]c1C)c1ccc([N+](=O)[O-])cc1", "values": [
      {"measurement": "outcome", "result": "inactive"}
    ]}
  ]
}
